# High-throughput results: PubChem, Broad Institute
# Only some compounds are listed: those with a hit (about 4% of all), similar ones and a draw of the others.
# AF4-AF9 inh = MLL-AF4/AF9 protein interaction inhibition | AID 651704 | AlphaScreen, biotin-AF4 peptide binding to FLAG-AF9 | inhibition, % at 10 µM | 0.47% of 350,000 active;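 active means every replicate reaching a set inhibition limit, whatever the replicate mean, cut at about 25% in these data; inconclusive means mean inhibition reaches that limit but some replicates miss it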
# FGF22 binding = shifts melting point of recombinant human FGF22. Q9HCT0. recombinant FGF22 thermal shift, SYPRO orange fluorescence; percent of sucrose octasulfate shift, DMSO zero. activity (Tm shift, normalised), % at 9.99 µM. 1.5% of 340,000 active. AID 651658;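 active means mean Tm shift, scaled 0 neutral to 100 positive control, at about 1.3% or above, every replicate too, limit read from the data; inconclusive means no clear call, values can overlap the other calls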
# DENV2 CPE rescue = DENV2-induced cell death inhibition | DENV2-infected cells, cytopathic effect rescue, plate reader | CPE inhibition, % at 9.99 µM | 1.7% of 350,000 active | AID 651640; in the data active means CPE inhibition above about 20%, passing the limit was not always enough; inconclusive means no clear call, values can overlap the other calls; tested in BHK-21 cells
# RAD52 inh = blocks human RAD52 DNA annealing; inhibition, % at 18.7 µM; recombinant RAD52 DNA annealing, FRET fluorescence; AID 651710; 0.46% of 360,000 active; P43351;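 active means every replicate showing at least 50% inhibition; inconclusive means mean inhibition at least 50% but not in every replicate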
# ERAP1 inh = blocks human ERAP1 aminopeptidase activity | AID 652197 | recombinant ERAP1, Leu-AMC fluorescence, 60 min | Q9NZ08 | 0.15% of 340,000 active | inhibition, % at 10.7 µM;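 active means mean replicate inhibition of at least 30%, or all replicates individually reaching that 30% level; inactive means mean below 30% and not every replicate reaching it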
# Target sequence (Q9NZ08 whole entry, looked up): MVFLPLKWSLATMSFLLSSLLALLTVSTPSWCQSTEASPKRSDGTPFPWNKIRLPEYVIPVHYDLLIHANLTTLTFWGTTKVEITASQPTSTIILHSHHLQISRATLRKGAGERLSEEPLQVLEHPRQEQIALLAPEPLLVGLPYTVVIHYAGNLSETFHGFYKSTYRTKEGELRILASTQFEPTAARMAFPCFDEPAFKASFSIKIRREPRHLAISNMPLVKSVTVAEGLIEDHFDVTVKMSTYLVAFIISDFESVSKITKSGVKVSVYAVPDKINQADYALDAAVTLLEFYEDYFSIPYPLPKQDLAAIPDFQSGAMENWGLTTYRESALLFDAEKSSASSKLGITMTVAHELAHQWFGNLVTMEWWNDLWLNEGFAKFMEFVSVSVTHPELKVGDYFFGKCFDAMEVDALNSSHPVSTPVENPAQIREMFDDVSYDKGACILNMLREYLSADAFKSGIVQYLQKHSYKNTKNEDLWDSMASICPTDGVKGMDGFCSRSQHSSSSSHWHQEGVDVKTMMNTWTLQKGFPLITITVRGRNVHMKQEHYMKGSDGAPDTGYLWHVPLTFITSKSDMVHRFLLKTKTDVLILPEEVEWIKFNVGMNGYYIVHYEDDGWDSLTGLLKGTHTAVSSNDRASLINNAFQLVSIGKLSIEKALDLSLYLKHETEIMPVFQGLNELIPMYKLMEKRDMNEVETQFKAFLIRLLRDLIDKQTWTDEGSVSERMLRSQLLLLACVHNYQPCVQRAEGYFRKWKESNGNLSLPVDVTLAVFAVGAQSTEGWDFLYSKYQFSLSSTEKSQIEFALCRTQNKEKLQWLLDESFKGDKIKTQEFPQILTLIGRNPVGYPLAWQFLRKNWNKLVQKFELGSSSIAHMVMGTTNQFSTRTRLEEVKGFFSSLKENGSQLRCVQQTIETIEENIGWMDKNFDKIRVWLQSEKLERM
# Numbers stand for hits; 0 = inactive; ? = inconclusive; - = not tested or not shown.
SMILES,AF4-AF9 inh,FGF22 binding,DENV2 CPE rescue,RAD52 inh,ERAP1 inh
Cc1ccc(CNC(=O)CCc2c(C)[nH]c(=O)c(C#N)c2C)cc1,0,0,?,0,0
O=S(=O)(NC[C@H]1CC[C@@H]2NC[C@@H]2O1)c1ccccc1F,0,-,0,0,0
COc1ccc(Cl)cc1C(=O)NNC(=O)CSc1nncn1C,0,43.2,0,0,0
CO[C@H]1CN(C)C(=O)c2cc(NC(=O)c3cnccn3)ccc2OC[C@H](C)N(CC2CC2)C[C@@H]1C,0,0,35.0,0,0
CN(C)CC(=O)N[C@@H]1CC[C@@H](CCNC(=O)C2CCCCC2)O[C@H]1CO,0,0,0,0,0
COCCNc1nc2cc(-c3cccc(C(F)(F)F)c3)sc2c(=O)n1C,0,0,0,0,0
C[C@@H]1CN([C@H](C)CO)C(=O)c2cc(NS(C)(=O)=O)ccc2O[C@@H](C)CCCCO[C@H]1CN(C)C(=O)Nc1ccc(F)cc1,0,0,0,0,0
O=C(c1cc(-c2ccccc2)n[nH]1)N1CCN(S(=O)(=O)c2ccccc2)CC1,0,0,43.0,0,0
Cc1ccc(C)c(NC(=O)C2CC(O)CN2C(=O)Oc2ccccc2)c1 (stereo not drawn),0,0,0,0,39.3
CC(C)c1ccc(NC2CCCN(C(=O)c3cccc(N4CCNC4=O)c3)C2)cc1 (stereo not drawn),0,0,29.1,0,0
CCCNC(=O)N1CC2(CCN(Cc3cccnc3)CC2)c2c(n(C)c3cc(OC)ccc23)[C@@H]1CO,0,0,0,0,0
CC=Cc1ccc2n(c1=O)C[C@H]1[C@H](CO)[C@@H](C(=O)NCCc3cn(C)cn3)N(C(=O)C3CCCC3)[C@@H]21 (mixture of isomers),0,-,0,0,0
CN1c2ccc(Br)cc2[C@H]2[C@H](CCN2C(=O)C2CCC2)[C@H]1CO,0,-,105.0,0,0
O=S(=O)(c1cccc(C(F)(F)F)c1)N1CCN(CC(O)COCc2ccccc2)CC1 (stereo not drawn),0,0,63,0,0
Cc1ccc(CNCc2cc(Cl)ccc2O)cc1,0,0,87.6,0,0
O=C(COC(=O)c1cccs1)NCC1CCCCC1,0,43.4,0,0,0
CN1C(=O)c2ccccc2Cc2c(NCc3ccccc3)ncnc21,0,43.0,0,0,0
C[C@@H]1CN([C@H](C)CO)C(=O)c2cc(NS(=O)(=O)c3ccccc3)ccc2O[C@@H]1CN(C)C(=O)Nc1ccc2c(c1)OCO2,0,0,0,0,0
CC(C)(C)[S@](=O)N1Cc2cc(C(=O)N3CCOCC3)nc(-c3cccc(Br)c3)c2[C@@H]1CCO,0,-,0,0,0
Cc1c(C)c2c(OCC(=O)N3CCC[C@H]3C(=O)O)cc3c(c2oc1=O)CCC(C)(C)O3,0,0,0,0,0
CCS(=O)(=O)N[C@H]1C=C[C@@H](CC(=O)NCc2ccc(Cl)cc2)O[C@H]1CO,0,0,0,0,0
O=C(C[C@@H]1C[C@@H]2c3cc(NS(=O)(=O)c4ccccc4)ccc3O[C@@H]2[C@H](CO)O1)NC1CCCC1,0,0,0,0,0
Cc1noc(C)c1NC(=O)Nc1ccc2c(c1)C(=O)N(C)[C@@H]1CC[C@@H](CC(=O)N(C)C)O[C@H]1CO2,0,0,0,0,0
C[C@@H]1CN([C@@H](C)CO)C(=O)c2cc(NC(=O)CCCCCC(=O)Nc3ccccc3N)ccc2O[C@@H]1CN(C)C(=O)Nc1ccc2c(c1)OCO2,0,0,30,0,0
CCCC(=O)Nc1ccc2c(c1)OC[C@H](C)N(Cc1ccccc1F)C[C@H](C)[C@@H](OC)CN(C)C2=O,0,0,21.1,0,0
SMILES,AF4-AF9 inh,FGF22 binding,DENV2 CPE rescue,RAD52 inh,ERAP1 inh
COc1ccc(NC(=O)/C(=C/c2ccc(OC(C)=O)c(OC)c2)NC(C)=O)cc1,0,0,?,0,0
O=C(Nc1ccc(Cl)cc1)N[C@@H]1CC[C@H](CCn2cc(Cc3ccccc3)nn2)O[C@H]1CO,0,0,0,0,0
Cc1cc(Cl)ccc1OCC(=O)NCC(=O)N/N=C/c1ccco1,0,43,0,0,0
NNC(=O)c1ccc(CN2C(=O)c3cccc4cccc2c34)cc1,0,43.8,0,0,0
CCOC(=O)C1CCCN(C(=O)c2ccc3nc(-c4ccc(OC)c(OC)c4)c(-c4ccc(OC)c(OC)c4)nc3c2)C1 (stereo not drawn),0,0,0,0,34
CN1CCN(c2ccccc2/C=N/NC(=O)c2cccnc2)CC1,0,0,0,0,-
CCN1CCN(CCC(=O)Nc2ccc(Br)c(C)c2)CC1,0,0,23.4,0,0
Cc1cccc(NC(=O)Nc2ccc3c(c2)C(=O)N(C)[C@@H]2CC[C@H](CC(=O)O)O[C@@H]2CO3)c1,0,0,0,0,0
C[C@H](CO)N1C[C@H](C)[C@H](CN(C)C(=O)Nc2ccccc2)Oc2cc(C#C[C@@H](C)O)ccc2S1(=O)=O,0,0,0,0,0
CCOc1ccc(CCNC(=O)C2CCN(c3nnc(-n4cccc4)s3)CC2)cc1,0,0,0,0,0
CN1CCCCN2[C@H](C1)[C@@H](c1ccc(C#Cc3ccccc3F)cc1)[C@@H]2CO,0,0,0,65,0
COCC(=O)Nc1ccc2c(c1)[C@H]1C[C@@H](CC(=O)NC3CCCCC3)O[C@H](CO)[C@H]1O2,0,0,32.5,0,0
N#CC1CC(c2ccc([N+](=O)[O-])cc2)=NN1c1ccc([N+](=O)[O-])cc1 (stereo not drawn),0,43.7,0,0,0
COc1cc(/C=C(\NC(C)=O)C(=O)Nc2ccccc2C)ccc1OC(C)=O,0,-,21,0,0
CCCC(=O)NC(c1ccccc1)c1ccc2cccnc2c1O (stereo not drawn),?,0,0,0,0
C[C@@H]1CN([C@H](C)CO)C(=O)Cc2cc(N(C)C)ccc2O[C@H]1CN(C)S(=O)(=O)c1ccccc1,0,0,0,0,0
COc1ccc2c3c(n(C)c2c1)[C@@H](CO)N(Cc1ccc(Cl)cc1)CC31CN(CC2CC2)C1,0,0,0,0,0
O=C(NCc1ccco1)C1CC(c2ccc(Cl)cc2)=NO1 (stereo not drawn),0,43,0,0,0
COc1ccc(CN(C)C[C@@H]2OCCCC[C@@H](C)Oc3ccc(NC(=O)c4ccccc4)cc3C(=O)N([C@@H](C)CO)C[C@H]2C)cc1,0,-,?,0,0
NC(=O)CC(NC(=O)c1cccc(Br)c1)c1ccc(NCC2CC2)c([N+](=O)[O-])c1 (stereo not drawn),0,0,0,0,0
C[C@H](CO)N1C[C@H](C)[C@@H](CN(C)Cc2cncnc2)Oc2ncc(-c3ccc(F)cc3)cc2C1=O,0,0,0,0,0
COc1ccccc1C(=O)Nc1ccc2c(c1)OC[C@H](C)N(C(C)=O)C[C@H](C)[C@@H](OC)CN(C)C2=O,0,0,0,0,-
O=C(/C=C/c1ccc(S(=O)(=O)N2CCOCC2)cc1)NC(=S)Nc1ccc(Cl)cc1Cl,0,43.3,0,0,0
C/C(Cn1ncc(N2CCOCC2)c(Cl)c1=O)=N\O,0,0,28.6,0,0
